Our source for the Potency and outcome values is PubChem BioAssay (Tox21).

Assay [1] is described as follows: qHTS assay for small molecule agonists of the p53 signaling pathway - cell viability (AID 651633; calls by dose curve; note: nearly all actives have a fitted effect of over 30% in size; note: potency is the fitted concentration of half-maximal effect). The method in brief:
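p53RE-bla cells, seeded at 4,000 per well and rested 5 h at 37 C/5% CO2, received compounds in DMSO for 16 h at 37 C. CellTiter-Glo was then added, and luminescence was read after 30 min at room temperature to gauge cytotoxicity.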
For orientation: qHTS replaces the single test concentration by a dilution series.

Assay [2] can be described thus: qHTS assay to test for compound auto fluorescence at 590 nm (red) in HepG2 cells (AID 720674). The gist of the method: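 Intrinsic compound fluorescence in the red window (Ex/Em 540/590 nm) is measured in attached HepG2 cells exposed for 1 hr, DMSO vehicle as baseline, benchmarked to Rose Bengal sodium.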
The nature of assay [3]: qHTS assay to test for compound auto fluorescence at 535 nm (green) in HepG2 cells (AID 720675).
Assay [4] is described as follows: qHTS assay to test for compound auto fluorescence at 460 nm (blue) in HEK293 cells (AID 720678). The method in brief: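 Auto fluorescence in the blue band was quantified as triamterene equivalency. HEK293 cells were seeded at 2,000/well, dosed after a 4-5 hr attachment, and kept overnight at 37C before the 405/460 nm reading.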
Assay [5] is described as follows: qHTS assay to test for compound auto fluorescence at 590 nm (red) in HEK293 cells (AID 720679). The method in brief:
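Autofluorescence equivalency to Rose Bengal sodium, 540/590nm, in HEK293 cells exposed overnight to 23 nL compound per well.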

Assay [6] is described as follows: qHTS assay to test for compound auto fluorescence at 535 nm (green) in HEK293 cells (AID 720680).
A short description of assay [7]: qHTS assay to test for compound auto fluorescence at 460 nm (blue) in HEK293 cell free culture (AID 720681). The method in brief:
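Test compounds were pinned into cell-free culture medium (DMEM with 10% FBS) and fluorescence was read directly at Ex/Em 405/460 nm. Signals were expressed as fluorescence equivalents of triamterene, with DMSO vehicle as control.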

A short description of assay [8]: qHTS assay to test for compound auto fluorescence at 535 nm (green) in HEK293 cell free culture (AID 720682). The gist of the method: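 No cells present: wells hold DMEM supplemented with 10% FBS, into which compound or vehicle is pinned. Green emission is then recorded (485 nm excitation, 535 nm emission) and scaled to fluorescein.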
Assay [9] is described as follows: qHTS assay to test for compound auto fluorescence at 590 nm (red) in HEK293 cell free culture (AID 720683). The gist of the method: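 Tox21 10K library compounds were pinned into cell-free DMEM with 10% FBS and fluorescence was read at excitation 540 nm. Activity is expressed as Rose Bengal sodium equivalency.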
Assay [10] in a line: qHTS assay to test for compound auto fluorescence at 590 nm (red) in HepG2 cell free culture (AID 720684). The gist of the method: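 Red fluorescence (540 nm excitation, 590 nm emission) was measured after compound transfer into cell-free MEM supplemented with 10% FBS. Values are equivalencies against Rose Bengal sodium.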
Assay [11] is described as follows: qHTS assay to test for compound auto fluorescence at 460 nm (blue) in HepG2 cell free culture (AID 720685). The method in brief:
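Compound (23 nL) or DMSO pinned into cell-free MEM with 10% FBS; blue fluorescence read at 405/460 nm excitation/emission, expressed as auto-fluorescence equivalency to triamterene.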

Assay [12] is described as follows: qHTS assay to test for compound auto fluorescence at 535 nm (green) in HepG2 cell free culture (AID 720686).
Assay [13] in a line: qHTS assay to test for compound auto fluorescence at 460 nm (blue) in HepG2 cells (AID 720687). The gist of the method:
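Cells (2,000/well in MEM with 10% FBS) attached overnight at 37 C, then were exposed to compound or DMSO for 1 hr at 37 C, 5% CO2. Fluorescence read at Ex/Em 405/460 nm, expressed as triamterene-equivalent signal.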

Assay [14] can be described thus: qHTS assay for small molecules that induce genotoxicity in human embryonic kidney cells expressing luciferase-tagged ATAD5 (AID 651632). Note: nearly all actives have a fitted effect of over 15% in size. The gist of the method: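 Reporter cells (HEK293T) express luciferase-tagged ATAD5, a protein that accumulates after DNA damage. Treat 16 hr at 37C/5% CO2, add Amplite, wait 30 min at RT, and read luminescence.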
Assay [15] can be described thus: qHTS assay for small molecule disruptors of the mitochondrial membrane potential (AID 720635). Note: potency is the fitted concentration of half-maximal effect. The gist of the method:
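HepG2 cells (2,000/well) attached overnight at 37C, then took compound for 1 hr at 37C, 5% CO2. Mito-MPS dye was added for 30 min; fluorescence was read at 490/535 nm (monomers) and 540/590 nm (aggregates).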

Assay [16] addresses Glucocorticoid receptor (Homo sapiens) (UniProt P04150). In words: qHTS assay to identify small molecule agonists of the glucocorticoid receptor (GR) signaling pathway (AID 720691; active = well fitted activation curve with a large enough effect in the signal ratio in the repeat runs, not every such curve was filed as active; the % refers to the signal ratio; note: potency is the fitted concentration of half-maximal effect). The gist of the method:
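Reporter read-out: fluorescence intensity following 2 h room-temperature LiveBLAzer B/G FRET substrate loading. Prior step: GR-bla HeLa cells held 4 h, then treated 18 h at 37 C.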

For assay [17] the target is unchanged. The assay can be described thus: qHTS assay to identify small molecule antagonists of the glucocorticoid receptor (GR) signaling pathway (AID 720692; active = well fitted inhibition curve with a large enough effect in the signal ratio in the repeat runs, not every such curve was filed as active; the % refers to the signal ratio; note: potency is the fitted concentration of half-maximal effect). The gist of the method:
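Dexamethasone (5 nM final) stimulated a stably integrated GRE-beta-lactamase reporter in HeLa cells during 18 h co-incubation with compounds; signal was quantified as fluorescence intensity of B/G FRET substrate after 2 h.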

The nature of assay [18]: qHTS assay for small molecule disruptors of the mitochondrial membrane potential - cell viability (AID 720634; calls by dose curve; note: nearly all actives have a fitted effect of over 20% in size; note: potency is the fitted concentration of half-maximal effect). The gist of the method:
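Measuring cytotoxicity alongside mitochondrial potential, the screen quantified ATP by luminescence in HepG2 cells after 1 hr compound incubation and a 30 min room-temperature CellTiter-Glo step.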

A short description of assay [19]: qHTS assay for small molecules that induce genotoxicity in human embryonic kidney cells expressing luciferase-tagged ATAD5 - cell viability (AID 651634; calls by dose curve; note: potency is the fitted concentration of half-maximal effect; nearly all actives have a fitted effect of over 25% in size). The method in brief:
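Seeding of 2,000 HEK293T ATAD5-luciferase cells per well preceded pin-tool compound transfer. Plates sat 15.5 hr at 37C under 5% CO2, then fluorescence was read after 30 min with CellTiter-Fluor.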

Results filed as inconclusive are left out. Activity calls are given as the source filed them. Unless noted, calls come from the whole dose curve; as a rule, active = well fitted curve in the direction sought with a large enough effect in the repeat runs; inconclusive = weak or mixed curves; inactive = no such curve, though single readings can be large; an effect the other way counts as inactive or inconclusive.

Sequence of Glucocorticoid receptor (Homo sapiens) (P04150 whole entry, looked up): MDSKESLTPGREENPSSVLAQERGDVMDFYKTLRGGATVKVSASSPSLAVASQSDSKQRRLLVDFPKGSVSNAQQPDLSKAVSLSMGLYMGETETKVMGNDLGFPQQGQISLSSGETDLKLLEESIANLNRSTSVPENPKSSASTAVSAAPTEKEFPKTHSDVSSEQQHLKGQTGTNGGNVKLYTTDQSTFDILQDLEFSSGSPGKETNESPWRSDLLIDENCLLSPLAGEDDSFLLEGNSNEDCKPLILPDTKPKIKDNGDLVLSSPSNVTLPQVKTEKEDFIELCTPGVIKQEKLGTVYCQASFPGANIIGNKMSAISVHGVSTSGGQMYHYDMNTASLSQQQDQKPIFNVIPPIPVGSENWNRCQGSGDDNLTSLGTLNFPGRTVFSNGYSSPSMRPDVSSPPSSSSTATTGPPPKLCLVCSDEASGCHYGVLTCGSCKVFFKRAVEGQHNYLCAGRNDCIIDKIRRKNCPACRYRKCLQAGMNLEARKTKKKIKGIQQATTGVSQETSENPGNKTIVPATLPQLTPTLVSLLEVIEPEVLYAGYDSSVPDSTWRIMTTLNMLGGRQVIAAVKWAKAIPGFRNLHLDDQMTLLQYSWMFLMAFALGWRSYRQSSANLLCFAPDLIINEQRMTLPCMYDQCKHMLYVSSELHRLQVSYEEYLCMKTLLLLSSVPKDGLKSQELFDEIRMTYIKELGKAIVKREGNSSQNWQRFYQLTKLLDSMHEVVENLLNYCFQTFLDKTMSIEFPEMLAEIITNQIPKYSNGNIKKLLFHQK

With `CC(=O)[O-].[Tl+]`, in assay [1], the Potency was 43.5 µM (active). Further, the outcome in assay [2], in assay [3], in [5], in [6], in assay [8] and in assay [9] was inactive. Moreover, the outcome in assay [10] and in assay [12] was inactive. Further, the Potency entry in assay [4], in assay [7], in [11] and in [13] was “inactive” throughout.
For the compound `CCOP(=S)(OCC)OC(Cl)C(Cl)(Cl)Cl` (configuration not stated), the Potency result in assay [14], in assay [7], in assay [11], in assay [13], in assay [16] and in [17] was “inactive” in each case. Besides, the Potency in [15] is 61.1 µM (active). For the same compound, the result in [2], in [3], in assay [5], in assay [6], in assay [8] and in [9] was inactive. In addition, the call in assay [10] and in assay [12] was inactive.
As to `N#CC(Cl)Cl`, the Potency entry in assay [1], in assay [18], in assay [7], in assay [11] and in assay [13] was “inactive” throughout. Also, the result in assay [2], in [3], in [5], in assay [6], in assay [8] and in assay [9] was inactive. The compound was classed as inactive in assay [10] and in [12].
For the compound `COc1cccc(C(=O)CCN[C@@H](C)[C@H](O)c2ccccc2)c1`, the Potency result in [14], in [18], in assay [4], in [7], in assay [11] and in assay [13] was “inactive” throughout. In [16], the Potency result was “inactive”. In addition, the result in [2], in assay [3], in assay [5], in assay [6], in assay [8] and in assay [9] was inactive. Besides, the call in assay [10] and in [12] was inactive.
With `O=[N+]([O-])O.O=[N+]([O-])O.[Cd]`, the Potency in assay [19] is 1.22 µM (active); in [16], 0.389 µM (active); in [17], 43.6 µM (active). The call in assay [2], in [3], in assay [5], in assay [6], in [8] and in assay [9] was inactive. Further, the compound was called inactive in [10] and in [12]. Further, the Potency entry in assay [4], in assay [11] and in assay [13] was “inactive” in each case.
For the compound `CN(C)S(=O)(=O)N(SC(F)(Cl)Cl)c1ccccc1`, the Potency entry in assay [14], in assay [4] and in [13] was “inactive” each time. Also, the Potency in assay [18] was 61.1 µM (active); in assay [15] it was 4.86 µM (active). Further, the compound was called inactive in assay [2], in assay [3], in assay [5], in [6], in assay [8] and in assay [9]. Also, the call in [10] and in assay [12] was inactive.
For `Oc1c(Br)c(Br)c(Br)c(Br)c1Br`, the Potency entry in [14], in assay [18], in assay [7], in [11], in [13] and in [16] was “inactive” in each case. In addition, the Potency in assay [15] is 2.45 µM (active); in assay [17] it was 13.9 µM (active). The outcome in [2], in [3], in assay [5], in assay [6], in assay [8] and in assay [9] was inactive. In addition, the outcome in assay [10] and in assay [12] was inactive.
On to `C=CC(=O)OCCCCOC(=O)C=C`, for which the results for the Potency in [19] and in assay [17] were 54.5 µM (active) and 24.5 µM (active), respectively. For the same compound, the Potency result in assay [18], in assay [15], in [4], in assay [7], in assay [13] and in assay [16] was “inactive” each time. Moreover, the outcome in assay [2], in [3], in assay [5], in [6], in assay [9] and in assay [10] was inactive. In addition, the compound was classed as inactive in [12].
In the case of `CCCSP(=O)(OCC)SCCC`, the Potency result in assay [18], in assay [4], in [11], in assay [13] and in assay [16] was “inactive” in each case. Besides, the compound was classed as inactive in assay [2], in [3], in [5], in [6], in assay [8] and in assay [9]. Further, the compound was called inactive in [10] and in assay [12].
